For 40 sequences, binding signal results are on record in publication PMC13541613, “GHT-SELEX demonstrates unexpectedly high intrinsic sequence specificity and complex DNA binding of many human transcription factors”.

The target of one assay is ZNF721 full-length (Homo sapiens, UniProt Q8TF20-2 1-923). Briefly: HT-SELEX; 20 mM HEPES pH 7, 140 mM KCl, 5 mM NaCl, 1 mM K2HPO4, 2 mM MgSO4, 100 uM EGTA, ZnSO4, 0.1% Tween20; room temperature, 1 h; high values mean tight binding. Conditions: protein: ivt; tags: eGFP (N-terminal); dsDNA, one strand shown. In outline: (§1)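 In HEPES/KCl low-stringency buffer with Tween20, a bead-immobilised tagged transcription factor (full-length or DNA-binding-domain fragment, from HEK293 lysate or cell-free extract) was incubated with a randomized 40-base DNA library for 1 h at room temperature. DNA retained after washing was heat-eluted, amplified by PCR over successive cycles and Illumina-sequenced, giving ~3 million 60 bp reads per sample. The reported binding signal, a relative k-mer count in those selected reads, rises with tighter binding.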
Chain of ZNF721 full-length (Q8TF20 other isoform, or with tags, fused parts or gaps): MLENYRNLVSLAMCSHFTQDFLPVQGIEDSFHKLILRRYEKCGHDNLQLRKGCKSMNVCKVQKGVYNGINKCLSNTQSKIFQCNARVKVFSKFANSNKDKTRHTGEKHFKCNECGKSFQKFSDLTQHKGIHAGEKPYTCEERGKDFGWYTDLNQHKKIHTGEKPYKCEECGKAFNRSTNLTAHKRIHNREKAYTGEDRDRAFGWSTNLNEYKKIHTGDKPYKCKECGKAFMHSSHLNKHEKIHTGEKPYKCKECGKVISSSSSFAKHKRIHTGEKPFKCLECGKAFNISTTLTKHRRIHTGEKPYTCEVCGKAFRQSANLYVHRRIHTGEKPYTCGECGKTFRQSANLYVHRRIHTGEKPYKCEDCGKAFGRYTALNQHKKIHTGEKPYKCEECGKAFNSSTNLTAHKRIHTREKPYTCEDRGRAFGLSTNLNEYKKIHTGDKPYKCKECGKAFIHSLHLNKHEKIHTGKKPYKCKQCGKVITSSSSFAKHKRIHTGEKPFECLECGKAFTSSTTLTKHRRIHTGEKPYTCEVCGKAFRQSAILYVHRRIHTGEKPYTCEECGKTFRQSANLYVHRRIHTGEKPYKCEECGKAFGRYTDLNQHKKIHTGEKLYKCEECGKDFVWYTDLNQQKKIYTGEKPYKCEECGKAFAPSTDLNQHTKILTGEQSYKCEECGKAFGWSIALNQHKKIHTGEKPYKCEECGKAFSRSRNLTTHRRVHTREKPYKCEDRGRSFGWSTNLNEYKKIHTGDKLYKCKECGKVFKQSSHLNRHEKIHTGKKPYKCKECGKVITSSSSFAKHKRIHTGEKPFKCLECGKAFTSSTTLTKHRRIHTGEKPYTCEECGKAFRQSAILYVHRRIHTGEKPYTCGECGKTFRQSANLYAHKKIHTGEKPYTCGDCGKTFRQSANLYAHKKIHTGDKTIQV

The next assay addresses ZNF721 DBD2 (Homo sapiens, UniProt Q8TF20-2 395-923). The description is as above. Conditions: protein: ivt; tags: eGFP (N-terminal); dsDNA, one strand shown. Summed up:
as §1

Chain of ZNF721 DBD2 (Q8TF20 383-911): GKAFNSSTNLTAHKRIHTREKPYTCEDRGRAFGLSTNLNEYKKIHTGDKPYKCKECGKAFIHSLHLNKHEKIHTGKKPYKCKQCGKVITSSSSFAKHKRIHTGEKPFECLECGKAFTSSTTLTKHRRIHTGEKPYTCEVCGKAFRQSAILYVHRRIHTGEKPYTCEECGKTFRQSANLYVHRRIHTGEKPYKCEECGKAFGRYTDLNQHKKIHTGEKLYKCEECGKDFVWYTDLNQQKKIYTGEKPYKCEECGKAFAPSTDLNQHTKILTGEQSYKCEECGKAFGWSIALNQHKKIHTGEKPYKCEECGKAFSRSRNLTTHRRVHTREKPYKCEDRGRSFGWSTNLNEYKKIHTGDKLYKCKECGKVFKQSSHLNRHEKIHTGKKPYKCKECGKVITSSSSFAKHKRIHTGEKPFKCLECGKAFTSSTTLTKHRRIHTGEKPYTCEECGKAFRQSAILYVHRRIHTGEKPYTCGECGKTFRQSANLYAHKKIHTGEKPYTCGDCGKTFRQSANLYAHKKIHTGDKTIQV

In the case of AAAAGCAGGG, the figures for the binding signal in the assay with ZNF721 full-length and in the assay with ZNF721 DBD2 were 0.207 relative 10-mer count and 0.218 relative 10-mer count, respectively.

As for AAAAAAACAG, the binding signal in the assay with ZNF721 full-length worked out at 0.967 relative 10-mer count; with ZNF721 DBD2, 0.753 relative 10-mer count.

Consider AAACAGCAGT, for which the binding signal is 0.106 relative 10-mer count with ZNF721 full-length and 0.159 relative 10-mer count in the assay with ZNF721 DBD2.

Take AGACACTGCT: the binding signal was 0.109 relative 10-mer count with ZNF721 full-length and 0.127 relative 10-mer count in the assay with ZNF721 DBD2.

For ACACTGCTTG, the results for the binding signal in the assay with ZNF721 full-length and in the assay with ZNF721 DBD2 were 0.107 relative 10-mer count and 0.138 relative 10-mer count, respectively.

Regarding AAACAGCACA, the binding signal with ZNF721 full-length stood at 0.11 relative 10-mer count; with ZNF721 DBD2 it was 0.109 relative 10-mer count.

As to AATAAAACAG, the binding signal in the assay with ZNF721 full-length was 0.132 relative 10-mer count; with ZNF721 DBD2, 0.168 relative 10-mer count.

In the case of ACGAAAACAG, the binding signal in the assay with ZNF721 full-length worked out at 0.106 relative 10-mer count; with ZNF721 DBD2, 0.149 relative 10-mer count.

ACAGCGTTTC: the binding signal with ZNF721 full-length amounted to 0.253 relative 10-mer count; in the assay with ZNF721 DBD2, 0.448 relative 10-mer count.

For the sequence CCGAAAACAG, the binding signal in the assay with ZNF721 full-length was 0.111 relative 10-mer count; with ZNF721 DBD2, 0.217 relative 10-mer count.

With CAGTGTTGCC, the binding signal with ZNF721 full-length is 0.253 relative 10-mer count; with ZNF721 DBD2 it was 0.686 relative 10-mer count.

As for AACAGCATCC, the figures for the binding signal with ZNF721 full-length and in the assay with ZNF721 DBD2 were 0.117 relative 10-mer count and 0.1 relative 10-mer count, respectively.

For the sequence CGAAAACAGC, the binding signal with ZNF721 full-length was 0.167 relative 10-mer count; in the assay with ZNF721 DBD2, 0.261 relative 10-mer count.

With GAAAAACAGC, the binding signal worked out at 0.265 relative 10-mer count with ZNF721 full-length and 0.324 relative 10-mer count with ZNF721 DBD2.

In the case of CAGCATCTCC, the binding signal came to 0.126 relative 10-mer count in the assay with ZNF721 full-length and 0.214 relative 10-mer count with ZNF721 DBD2.

As to AAAAACAGCG, the binding signal with ZNF721 full-length is 0.589 relative 10-mer count; with ZNF721 DBD2, 0.668 relative 10-mer count.

Take GCAACACTGC: the binding signal with ZNF721 full-length came to 0.135 relative 10-mer count; with ZNF721 DBD2, 0.238 relative 10-mer count.

Take CAGCATGCCC: the binding signal in the assay with ZNF721 full-length is 0.121 relative 10-mer count; in the assay with ZNF721 DBD2, 0.244 relative 10-mer count.

For the sequence ACGCTGTTTC, the values for the binding signal with ZNF721 full-length and with ZNF721 DBD2 were 0.13 relative 10-mer count and 0.199 relative 10-mer count, respectively.

On to ACAGCATACC, for which the binding signal worked out at 0.516 relative 10-mer count in the assay with ZNF721 full-length and 0.692 relative 10-mer count with ZNF721 DBD2.

In the case of AAAAACAGCC, the binding signal with ZNF721 full-length stood at 0.167 relative 10-mer count; with ZNF721 DBD2, 0.172 relative 10-mer count.

Regarding AAGCAGTGTA, the binding signal in the assay with ZNF721 full-length amounted to 0.142 relative 10-mer count; with ZNF721 DBD2 it was 0.18 relative 10-mer count.

With AACAAACAGC, the binding signal with ZNF721 full-length was 0.119 relative 10-mer count; with ZNF721 DBD2, 0.0709 relative 10-mer count.

With AAACTAGCAT, the binding signal came out at 0.118 relative 10-mer count with ZNF721 full-length and 0.175 relative 10-mer count with ZNF721 DBD2.

For the sequence AACAGTGTTG, the binding signal with ZNF721 full-length was found to be 0.127 relative 10-mer count; in the assay with ZNF721 DBD2 it was 0.327 relative 10-mer count.

With AAACAGGGGT, the binding signal with ZNF721 full-length is 0.106 relative 10-mer count; in the assay with ZNF721 DBD2, 0.153 relative 10-mer count.

With AAAAAGCAGG, the binding signal came to 0.195 relative 10-mer count in the assay with ZNF721 full-length and 0.172 relative 10-mer count with ZNF721 DBD2.

With ATAAAAACAG, the binding signal with ZNF721 full-length was found to be 0.11 relative 10-mer count; with ZNF721 DBD2, 0.148 relative 10-mer count.

In the case of AACACTGCTT, the results for the binding signal with ZNF721 full-length and with ZNF721 DBD2 were 0.388 relative 10-mer count and 0.495 relative 10-mer count, respectively.

CAAAAAACAG: the binding signal with ZNF721 full-length was 0.386 relative 10-mer count; with ZNF721 DBD2, 0.495 relative 10-mer count.

As for AACAGCATAT, the binding signal with ZNF721 full-length is 0.118 relative 10-mer count; with ZNF721 DBD2, 0.181 relative 10-mer count.

Take GAAAACAGCA: the binding signal came to 0.299 relative 10-mer count with ZNF721 full-length and 0.388 relative 10-mer count with ZNF721 DBD2.

Regarding ACAGTGTATC, the binding signal with ZNF721 full-length was found to be 0.137 relative 10-mer count; with ZNF721 DBD2 it was 0.202 relative 10-mer count.

With AAAAACAGTC, the binding signal with ZNF721 full-length amounted to 0.149 relative 10-mer count; with ZNF721 DBD2, 0.169 relative 10-mer count.

Take ACAGTGTCTC: the results for the binding signal with ZNF721 full-length and with ZNF721 DBD2 were 0.106 relative 10-mer count and 0.236 relative 10-mer count, respectively.

With AACAGTGTAT, the binding signal stood at 0.129 relative 10-mer count with ZNF721 full-length and 0.199 relative 10-mer count with ZNF721 DBD2.

With CCAAAAACAG, the binding signal in the assay with ZNF721 full-length was 0.108 relative 10-mer count; in the assay with ZNF721 DBD2 it was 0.144 relative 10-mer count.

In the case of CAAAGCAGTG, the binding signal with ZNF721 full-length came to 0.119 relative 10-mer count; with ZNF721 DBD2, 0.198 relative 10-mer count.

CAGGGTTTCC: the figures for the binding signal in the assay with ZNF721 full-length and with ZNF721 DBD2 were 0.162 relative 10-mer count and 0.368 relative 10-mer count, respectively.

Consider GCTGTTTTTA, for which the binding signal in the assay with ZNF721 full-length was determined as 0.135 relative 10-mer count; with ZNF721 DBD2, 0.204 relative 10-mer count.
